Measurements published in the supplement of paper PMC12636033.
± gives the standard deviation of the averaged measurements. Over roughly 33,000 sequences, “E-score (rank enrichment, -0.5 to 0.5)” has its median near -0.0068; the highest 2% begin near 0.24. What follows is part of a selection rich in the highest values, with near analogues and random picks from the rest.

Each sequence was assayed on muMax20 (Max(13-93) K31hArg/K57hArg, M65Nle) (assay: PBM 8-mer E-score (E-score (rank enrichment, -0.5 to 0.5)); higher = stronger preferential binding).
Method: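 Protein binding microarray (universal PBM chip covering all 10-mers in fixed probe flanks) with chemically synthesized human Max(13-93) bHLH-LZ analogs (not full-length Max) bearing noncanonical residues (hArg, Tha, Aib, Nle at 65) and aromatic Cys staples. Read-out per 8-mer (and its reverse complement): E-score (rank-based enrichment, -0.5 to 0.5) and Z-score of median probe intensity.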

Row | Sequence | PBM 8-mer E-score
1 | ATACTTTC | 0.127 ± 0.013
2 | AAAGTGTA | 0.12 ± 0.1
3 | GTTGCGCA | -0.0795 ± 0.002
4 | AGCACTAG | 0.0808 ± 0.12
5 | GATAATGA | -0.00519 ± 0.014
6 | ACAGGCAT | -0.0411 ± 0.063
7 | CAGAACTA | -0.169 ± 0.18
8 | CCAGAAAC | -0.112 ± 0.092
9 | AAAAATTT | 0.164 ± 0.0071
10 | GTAGCTCA | -0.0957 ± 0.0039
11 | GAAACATC | 0.0279 ± 0.095
12 | AGTTGGGG | 0.0207 ± 0.062
13 | CCTCGATC | -0.0647 ± 0.046
14 | ACCACGCG | 0.3 ± 0.11
15 | CCGAGCGA | -0.223 ± 0.081
16 | ACCGGTGG | -0.147 ± 0.06
17 | ATAGAGCC | -0.106 ± 0.093
18 | CCTGATTA | 0.14 ± 0.042
19 | CGCAGTGC | -0.12 ± 0.2
20 | ACCATATA | 0.278 ± 0.042
21 | CGCGCCAG | -0.222 ± 0.12
22 | CATGACAA | 0.2087 ± 0.00054
23 | AACGCTAG | -0.145 ± 0.08
24 | GTACAAAA | 0.2859 ± 0.0025
25 | AACATAAG | 0.13 ± 0.07

Row | Sequence | PBM 8-mer E-score
26 | CATATTTC | 0.133 ± 0.0054
27 | AGCAGTAT | 0.109 ± 0.0063
28 | ATGCATTC | 0.215 ± 0.1
29 | TAGTAACA | 0.239 ± 0.066
30 | AACCATTA | 0.269 ± 0.0088
31 | CATATATC | 0.171 ± 0.05
32 | CCCAGAGC | -0.115 ± 0.017
33 | GTAATATA | 0.267 ± 0.012
34 | ACGTTATG | 0.282 ± 0.057
35 | CCGTGTTA | 0.103 ± 0.017
36 | AGCGGCCA | -0.227 ± 0.059
37 | AAGAGCTA | 0.12 ± 0.045
38 | AGTAATCA | 0.109 ± 0.12
39 | GTCCCTCA | -0.00891 ± 0.083
40 | ATAAGGCC | -0.0432 ± 0.14
41 | CGTGTATC | 0.238 ± 0.025
42 | ATTATAAA | 0.296 ± 0.053
43 | ATATTAAT | 0.238 ± 0.075
44 | GCAGGGCC | -0.171 ± 0.013
45 | AACAATAT | 0.207 ± 0.061
46 | ACGCGGGG | 0.0227 ± 0.021
47 | CTAATACA | 0.248 ± 0.047
48 | CTTTTTCA | 0.0825 ± 0.076
49 | AAGTTATA | 0.156 ± 0.018
50 | GGACTGTA | 0.00313 ± 0.055

Row | Sequence | PBM 8-mer E-score
51 | ATCAGAGG | -0.121 ± 0.076
52 | GTACTACA | 0.262 ± 0.072
53 | AAAAGTAA | 0.12 ± 0.033
54 | ATCTACTC | -0.0945 ± 0.036
55 | ATAAGAAT | 0.165 ± 0.04
56 | CTGTAAAG | -0.0854 ± 0.0043
57 | ATAAAACA | 0.31 ± 0.025
58 | ACCTATAC | 0.0268 ± 0.14
59 | ACCCCGTC | -0.138 ± 0.05
60 | CAACCGAC | 0.0428 ± 0.061
61 | ATAATAAC | 0.315 ± 0.034
62 | AAGTGGAT | 0.00777 ± 0.081
63 | CTAATAAC | 0.19 ± 0.074
64 | CTCTTCGA | 0.0225 ± 0.082
65 | AATTAAGC | 0.191 ± 0.046
66 | ACACGTAT | 0.218 ± 0.052
67 | AGAGCAAT | -0.0507 ± 0.013
68 | AATAGGGG | 0.0563 ± 0.032
69 | CACCAGGG | -0.137 ± 0.034
70 | TACATAGA | 0.163 ± 0.051
71 | ACTCCTCT | -0.0496 ± 0.01
72 | GCCAAGCC | -0.109 ± 0.012
73 | CACGTGTC | 0.448 ± 0.053
74 | GGAAGTAA | 0.207 ± 0.022
75 | CACCTAGC | 0.0921 ± 0.017

Row | Sequence | PBM 8-mer E-score
76 | ATGATTAC | 0.149 ± 0.044
77 | AGTTACCC | -0.029 ± 0.015
78 | CTATATAA | 0.165 ± 0.12
79 | GCTGTATA | 0.192 ± 0.026
80 | CGAGAAGA | 0.0468 ± 0.0088
81 | ACACATGC | 0.22 ± 0.019
82 | CTGACTAC | -0.0404 ± 0.19
83 | CCACATGA | 0.225 ± 0.1
84 | ATATGCTC | 0.171 ± 0.015
85 | CAAACACA | 0.181 ± 0.095
86 | CACTACAA | 0.152 ± 0.021
87 | AAAGGCCC | 0.105 ± 0.034
88 | ATTACTAG | -0.00293 ± 0.05
89 | CAGTGGGG | -0.0911 ± 0.22
90 | AGAAATAC | 0.0602 ± 0.05
91 | GCATTACA | 0.142 ± 0.017
92 | GTTGTTTA | 0.32 ± 0.063
93 | ATGTAACG | 0.122 ± 0.029
94 | CCCCGAAA | -0.0496 ± 0.15
95 | ACTACTTA | 0.114 ± 0.13
96 | CCATAACA | 0.141 ± 0.035
97 | CTGATGTA | -0.0502 ± 0.023
98 | ATACATAC | 0.169 ± 0.017
99 | GTCTTCCA | -0.0719 ± 0.098
100 | ACGTGTGA | 0.19 ± 0.11

Row | Sequence | PBM 8-mer E-score
101 | AACGTAAG | -0.0553 ± 0.13
102 | TAATGTGA | 0.262 ± 0.065
103 | GCATGCAA | 0.147 ± 0.034
104 | GTCGTACA | 0.242 ± 0.13
105 | CCAGAACA | 0.162 ± 0.0036
106 | CCCGTGAG | -0.289 ± 0.015
107 | CTTGTATA | 0.136 ± 0.16
108 | CCTCCTAA | 0.0365 ± 0.0066
109 | ATATTGAA | 0.161 ± 0.022
110 | ACACAAAA | 0.208 ± 0.055
111 | TGATTTAA | 0.177 ± 0.05
112 | GATACAAA | 0.0222 ± 0.023
113 | GTAACACA | 0.26 ± 0.11
114 | GGGCGTAA | -0.0137 ± 0.039
115 | TACATGTA | 0.157 ± 0.069
116 | CCCTTTCG | -0.143 ± 0.066
117 | CGCGACCA | -0.136 ± 0.0046
118 | AAAAACGT | 0.249 ± 0.0044
119 | CTACCGAA | -0.1 ± 0.022
120 | ACCGCTAC | -0.215 ± 0.034
121 | GAAATACA | 0.132 ± 0.063
122 | ACATCATA | 0.249 ± 0.038
123 | GCCTCGGA | -0.187 ± 0.058
124 | ATACAAGC | 0.243 ± 0.079
125 | AATATTAT | 0.25 ± 0.026

Row | Sequence | PBM 8-mer E-score
126 | ATTAAGTG | 0.148 ± 0.031
127 | CGAGCAGC | -0.0303 ± 0.083
128 | AAAAGCAG | -0.0145 ± 0.05
129 | CAAAGACA | 0.129 ± 0.0062
130 | CCCGCACG | -0.0959 ± 0.058
131 | ATACCAAG | 0.0843 ± 0.073
132 | GCATTATA | 0.129 ± 0.031
133 | AGGCGCGG | -0.125 ± 0.07
134 | CTGAAAGA | 0.0447 ± 0.09
135 | CTATACGA | -0.122 ± 0.029
136 | TGTATAAA | 0.207 ± 0.0065
137 | ATTCGACG | 0.0309 ± 0.1
138 | AGTACTAC | 0.28 ± 0.035
139 | CTTGTTTA | 0.0457 ± 0.0082
140 | ATGTGTAA | 0.204 ± 0.046
141 | CACGCGGC | 0.281 ± 0.064
142 | GGTAGAAA | 0.0368 ± 0.022
143 | GGCCACTA | 0.0658 ± 0.077
144 | CCCGAGGA | -0.233 ± 0.074
145 | ATAGTAGG | 0.0443 ± 0.12
146 | ATATTTTA | 0.203 ± 0.0096
147 | AGAACTCC | -0.0617 ± 0.081
148 | CAATCTTC | -0.0387 ± 0.0054
149 | ATGCATTA | 0.28 ± 0.079
150 | CACATGGA | 0.238 ± 0.15

Row | Sequence | PBM 8-mer E-score
151 | CTATCATA | 0.208 ± 0.054
152 | AGCCCCTC | 0.0302 ± 0.046
153 | GATTTCAA | -0.0671 ± 0.11
154 | GGGAACAA | 0.144 ± 0.0098
155 | AATATACA | 0.293 ± 0.01
156 | CGCGTGAG | 0.122 ± 0.034
157 | ATTAGGAC | 0.0695 ± 0.13
158 | CTATTATA | 0.0941 ± 0.095
159 | TAAATGTA | 0.285 ± 0.01
160 | CACACGTC | 0.0717 ± 0.034
161 | GCATTTAA | 0.0477 ± 0.11
162 | ACACACGT | 0.338 ± 0.01
163 | ATCAACAG | 0.116 ± 0.0076
164 | GAAGCCGC | -0.115 ± 0.058
165 | CCGGATAA | -0.0458 ± 0.13
166 | AAAAATCT | 0.0641 ± 0.091
167 | CACGTTTA | 0.0929 ± 0.011
168 | CCATTAAC | 0.239 ± 0.015
169 | CTTCTCAA | 0.0152 ± 0.1
170 | AGACATAC | 0.0812 ± 0.086
171 | AGCTTAAC | -0.126 ± 0.1
172 | ATCCTACA | -0.0539 ± 0.011
